Pf Dd2 inh – inhibitors of Plasmodium falciparum Dd2 growth; P. falciparum Dd2 growth, SYBR Green, 72 h; Potency, µM (doses to about 28.9 µM), without a hit: at the highest dose activity, negative = inhibition, actives largely listed as inhibitors; 120,000 tested, 4.3% active; AID 1347417; active means well fitted inhibition curve with a large enough effect;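 further: plate controls were DMSO vehicle for no effect and reference drug for full effect; nearly all actives have a fitted effect of over 65% in size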
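Readout: SYBR Green fluorescence, 485 nm excitation, 535 nm emission, after ~16 h lysis at 37C. Before that, Dd2-infected red cells (2.5% hematocrit) grew 72 h with compound, 29 uM top final concentration.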
Starred values were filed as active, the others as inactive; i = inactive; [ ] = dose if it differs, or a comment. The sample as a whole holds a higher share of hits than the screen did. Potency means the concentration at half of the fitted maximal effect.

SMILES	Pf Dd2 inh
Cc1ccc(C(=O)N2C[C@H](c3nc(-c4ccncc4)no3)[C@@H](C)C2)c(C)c1	i
O=C(O)CCCC(=O)N1C[C@@H](C(=O)O)[C@H](c2ccc3c(c2)OCO3)C1	-8%
COCC(=O)N[C@H]1CC[C@]2(C)CC[C@@H]([C@H](C)C(=O)N3CCCCC3)[C@H](O)[C@H]2[C@@H]1C	34%[44.1 µM]
CCCC1(C(=O)O)CCCN(C(=O)c2cccnc2OCC)C1 (stereo not drawn)	-4%
CCOC(=O)c1ccc(NC(=O)CCc2c(C)nc3cc(-c4ccc(OC)cc4OC)nn3c2C)cc1	5µM*
CN1C[C@H](O)C[C@H]1c1nnc2n1CCN(C(=O)CCCc1ccccc1)CC2	-4%
CC(C)c1ccc(-c2noc(SCC(=O)N3CCN(c4ccc(F)cc4)CC3)n2)cc1	0.45µM*
CC(C)CN(C1CCOCC1)C1CN(S(=O)(=O)c2ccc(F)cc2)C1	-13%
COc1ccc(C)cc1NC(=O)N1CCC(OC2CCN(S(C)(=O)=O)CC2)CC1	14%
CC(C)NC(=O)CCC[C@@H]1[C@H]2CCCN3CCC[C@@H](CN1C)[C@@H]23	7%
Cc1ccsc1CN1CCCC(CO)CCNC(=O)CC1 (stereo not drawn)	-15%
COc1nc2c(cc1CNC(=O)CC1CC1)C(=O)N(C1CCCC1)C2	-17%
CCN(Cc1ccccc1)C(=O)CCC[C@@H]1[C@H]2CCCN3CCC[C@@H](CN1C(=O)c1ccccc1)[C@@H]23	2µM*
Cc1cc(C)n(-c2nc3ccccc3nc2Nc2ccc(Cl)cc2Cl)n1	43%
COCCN1CCCCCC(O)c2cc(C(=O)NCc3cc(F)cc(F)c3)ccc21 (stereo not drawn)	13µM*
COc1ccc(-c2cc([C@H]3CN4CC[C@H]3C[C@@H]4CN)n(C)n2)cc1OC	11µM*
Cc1nc(-c2cccs2)cc([C@H]2CN3CC[C@H]2C[C@@H]3CNC(=O)c2ccco2)n1	i
Cc1ccc(Cn2c(C3CCN(C(=O)c4ccc(C)s4)CC3)n[nH]c2=O)cc1	11µM*
COc1ccc(-c2cc([C@H]3CN4CC[C@H]3C[C@@H]4COC(=O)NC(C)C)n(C)n2)cc1OC	i
O=C(c1ccc(Cl)nc1)N1CCC(N2CC3CCCN3C2=O)CC1 (stereo not drawn)	19%
CCC(CC)c1cc([C@H]2CN3CC[C@H]2C[C@@H]3CNC(=O)c2cc(OC)c(OC)c(OC)c2)nc(-c2ccncc2)n1	-48%
Cc1ccccc1-n1nc(-c2c(C)nc3scc(CC(=O)NCC(C)C)n3c2=O)cc1C	i
COc1cc2c(cc1OC)C(CNC(=O)c1ccc(C)cc1)N(C(=O)NC(C)C)CC2 (stereo not drawn)	-2%
O=C1CC2(CCN([S+](=O)([O-])c3ccccc3)CC2)Oc2ccccc2N1	i
O=C(CCc1nc(-c2ccccc2)no1)NC1CCCN(CCCc2ccccc2)C1 (stereo not drawn)	7.1µM*
SMILES	Pf Dd2 inh
Cc1ccc(C(=O)N[C@H]2CO[C@H]3[C@@H]2OC[C@@H]3n2cc(CC3CCCCC3)nn2)cc1	i
CC(C)NS(=O)(=O)c1ccc2c(c1)nc(-c1ccc(CO)o1)n2C(C)C	7%
COc1ccc(OC2CN(Cc3ccc(F)cc3)C2)cc1	13%[44.1 µM]
CC(=O)N1CCCC2(C1)CN(C)c1ccc(C(=O)NC(C)C)cc12 (stereo not drawn)	17%[44.1 µM]
CNCCN1C(=O)CC[C@H]2CN(C(=O)N3CCOCC3)CC[C@H]21	-7%
O=C1C(c2ccc(C(F)(F)F)cc2)=C(Nc2ccc(Cl)cc2)c2ccccc21	0.89µM*
Cc1ccc(N2C(=O)CS(=O)(=O)C23C(=O)N(Cc2ccc(Cl)cc2)c2ccccc23)cc1C (stereo not drawn)	2.2µM*
CC[C@H]1CN2CC[C@H]1C[C@@H]2CNC(=O)c1ccc2ccccc2c1	i
C=C[C@H]1CN2CC[C@H]1C[C@@H]2CNCc1ccc(SC)cc1	7.1µM*
CCN1CCCN(S(=O)(=O)CC)CC12CCOCC2	-29%
CCCn1cc(-c2ccncc2)cc1C(=O)N1CCN(C)CC1	i
Cc1ccccc1Cn1nnc2c(=O)[nH]c(C3CCCN(C(=O)c4ccc(F)cc4)C3)nc21 (stereo not drawn)	-3%
Cc1cc2cccc(C(=O)N3CCc4nc(-c5cn[nH]c5)[nH]c4C3)c2o1	-5%
CCCNc1cc(N2CCC(CCC(=O)Nc3cc(C)ccc3OC)CC2)ncn1	-29%
O=C1NC2(CCCN(Cc3ccc(F)cc3)C2)COc2ccccc21 (stereo not drawn)	-15%
CN1Cc2nc(Nc3ccccc3F)ccc2OCC1=O	11%[44.1 µM]
CCCNC(=O)C(NC(=O)c1ccccc1)C1CCN(C(=O)c2ccccc2F)CC1 (stereo not drawn)	-3%
O=C(Cc1c[nH]c2ncc(-c3ccccc3)cc12)NCc1cnccn1	i
CC(=O)NC1(C)CCN(Cc2cnc(-c3ccccc3)s2)CC1	-8%[44.1 µM]
CC(=O)NC1(C)CCN(Cc2cnc(-c3cccc(N(C)C)c3)s2)CC1	12%[44.1 µM]
COCCNC(=O)C(=O)Nc1ccc2nc3n(c(=O)c2c1)CCCCC3	-17%
O=C(c1ccsc1)N1CCCN(c2cc(-c3ccc(Cl)cc3)[nH]n2)CC1	-4%
CN(C)C(=O)c1ccc2c(c1)n(Cc1ccc(F)cc1)c(=O)c1ccnn12	10µM*
O=C(Nc1ccccc1)[C@H]1CN2CCC1C[C@@H]2Cn1cc(C2(O)CCCCC2)nn1 (stereo partly drawn)	i
c1ccc(Nc2cnc3ccc(N4CCOCC4)nn23)cc1	i
SMILES	Pf Dd2 inh
O=C(NC1CCCCC1)N1CCC(OC2CCN(Cc3ccccc3)CC2)CC1	213%
CCCN(C(=O)c1cc2c(=O)oc3ccccc3c2s1)c1cccc(Cl)c1	11%
COc1ccccc1C(=O)NC1CCN(c2cc(-c3ccccc3)[nH]n2)C1 (stereo not drawn)	i
C#C[C@H]1CN2CC[C@H]1C[C@@H]2CNCc1ccc(C(C)C)cc1	i
CCN1C(=O)C2CC3(CCN(C(=O)c4ccn[nH]4)CC3)CN2C1=O (stereo not drawn)	18%
Cc1ccccc1S(=O)(=O)N1CCC(CCC(=O)NC2CCS(=O)(=O)C2)CC1 (stereo not drawn)	-10%
CCc1nc2c(c(-c3ccc(Cl)cc3)n1)CCN(CCC(C)C)CC2	-19%
Cc1cc2cc(-c3c(C)noc3C)nc(N3CCN(c4ccccn4)CC3)c2o1	-23%[44.1 µM]
COCCC(=O)N1CCC2(CC1)C(=O)Nc1cc(Oc3cccc(N(C)C)c3)c(OC)cc12	-5%
O=C1N(C2CCCCC2)C[C@H]2CN(Cc3cccc(OC(F)(F)F)c3)CCN12	-12%[44.1 µM]
Cc1cc(Cl)ccc1S(=O)(=O)N1CCN(C2CCN(CCC(C)C)C2=O)CC1 (stereo not drawn)	-28%
Cc1nn(-c2ccc(F)cc2)c(Oc2ccc(F)cc2F)c1CCC(=O)N1CCCC1	-8%
CCN(CC)CCCNc1cc(-c2ccccc2)nc(C)n1	-27%
COc1cccc(C2CC(=O)Nc3cc4c(cc32)OCO4)c1OC(C)C (stereo not drawn)	12%
CCN(CC)Cc1cnc2c(C(=O)N(C)Cc3ccccc3C)cnn2c1	-3%
CCOc1cc(C(=O)N2CCCN(c3cc(-c4ccc(F)cc4)[nH]n3)CC2)cc(OCC)c1OCC	i
COc1ccc(CNC(=O)COCc2cc(-c3ccc4c(c3)OCO4)on2)cc1	150%
CCC(CC)c1cc([C@H]2CN3CC[C@H]2C[C@@H]3CNC(C)=O)nc(-c2ccncc2)n1	2µM*

Screening data (PubChem BioAssay)
